According to PubChem BioAssay:
Calls of active or inactive are those of the source.

What was measured:
[1] = tested on: Plasmodium falciparum Sir2 (PF13_0152, Sir2A); assay: pfSir2 binders on small-molecule microarrays, primary screen, biochemical, small-molecule microarray, 635 nm fluorescence (AID 1098); conditions: small-molecule microarray binding, fluorescence 635 nm; higher = more signal;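 also: score merges spot fluorescence intensity with its signal-to-noise ratio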
[2] = small-molecule microarray binders of probe aDKK1, primary screen, biochemical, biotinylated probe, 635/667 nm fluorescence (AID 1099); conditions: higher = more signal;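 also: score merges 667nm spot fluorescence with signal to noise across triplicate slides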
[3] = small-molecule microarray binders of probe aCHRDL2, primary screen, biochemical, biotinylated probe, 635/667 nm fluorescence (AID 1100); conditions: higher = more signal
[4] = splicing luciferase reporter signal modulators, primary screen, spliceosome inhibition project, cell-based, HEK293, splice +/- reporter (AID 1101); conditions: luminescence, 24 h, higher = more signal, called active from +8 up or from −8 down;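 also: HEK293 cells carrying a splicing-competent luciferase reporter gene; test concentration not given here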
[5] = molecular target: Fibroblast growth factor 10 (Homo sapiens) (UniProt O15520); assay: FGF10 binders on small-molecule microarrays, primary screen, biochemical, small-molecule microarray, 635 nm fluorescence (AID 1102); conditions: FGF10 binding, fluorescence 635 nm, higher = more signal
[6] = tested on: glycogen synthase kinase-3 (GSK3A per assay name; protocol says GSK3B); assay: GSK3 binders on small-molecule microarrays, primary screen, biochemical, small-molecule microarray, 635 nm fluorescence, GSK3A (AID 1103); conditions: small-molecule microarray binding, fluorescence 635 nm; higher = more signal; also: the record names both GSK3A and GSK3B
[7] = molecular target: Epidermal growth factor receptor (Homo sapiens) (UniProt P00533); assay: EGFR binders on small-molecule microarrays, primary screen, biochemical, small-molecule microarray, 635 nm fluorescence (AID 1104); conditions: EGFR binding, higher = more signal;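 also: score merges 667 nm emission intensity with spot signal to noise over triplicate slides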
[8] = molecular target: Follistatin-related protein 3 (Homo sapiens) (UniProt O95633); assay: FSTL3 binders on small-molecule microarrays, primary screen, biochemical, small-molecule microarray, 635 nm fluorescence (AID 1105); conditions: FSTL3 binding, higher = more signal;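 also: score merges emission near 667 nm and signal to noise per printed spot across three slides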
[9] = molecular target: Dickkopf-related protein 1 (Homo sapiens) (UniProt O94907); assay: DKK1 binders on small-molecule microarrays, primary screen, biochemical, small-molecule microarray, 635 nm fluorescence scan (AID 1106); conditions: DKK1 binding, higher = more signal;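 also: score merges emission near 667 nm with signal to noise over three replicate slides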
[10] = tested on: Inhibin beta A chain (activin A); assay: INHBA (activin A) binders on microarrays, primary screen, biochemical, small-molecule microarray, 635 nm fluorescence scan (AID 1107); conditions: small-molecule microarray binding, higher = more signal;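 also: mouse activin A protein probed at 4.33 µg/mL on printed slides; score merges bound-protein fluorescence near 667 nm with spot signal-to-noise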
[11] = tested on: Human papillomavirus type 1a protein E7 (residues 44-93); assay: HPV1a E7 fragment binders on microarrays, primary screen, biochemical, small-molecule microarray, residues 44-93, 635 nm fluorescence (AID 1108); conditions: small-molecule microarray binding, fluorescence 635 nm; higher = more signal;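 also: E7 fragment applied at 1 µg/mL in TBST for 1 h at 4 C; score combines spot fluorescence with its signal to noise ratio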
[12] = modulators of HCV replicon luciferase signal, primary screen, HCV replication inhibitor project, Huh7 cells, luciferase reporter (AID 1109); conditions: 48 h, higher = more signal;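 also: huh7 hepatoma cells harbouring a luciferase neomycin HCV replicon reporter; luciferase luminescence as measure of HCV replicon replication; test concentration not given here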
[13] = molecular target: Left-right determination factor 2 (Homo sapiens) (UniProt O00292); assay: LEFTY2 binders on small-molecule microarrays, primary screen, biochemical, small-molecule microarray, 635 nm fluorescence scan (AID 1110); conditions: LEFTY2 binding, higher = more signal
[14] = molecular target: Calmodulin-1 (Homo sapiens) (UniProt P0DP23); assay: CALM1 binders on microarrays, EGTA buffer, profiling panel, biochemical, small-molecule microarray, Cy5-labelled CALM1 (AID 1111); conditions: Cy5-CALM1 binding fluorescence, higher = more signal;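 also: labelled calmodulin applied in Tris saline Tween buffer holding calcium plus EGTA and DTT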
[15] = molecular target: Calmodulin-1 (Homo sapiens) (UniProt P0DP23); assay: calcium-bound CALM1 binders on microarrays, profiling panel, artefact control for SMM control-protein annotation, biochemical, small-molecule microarray, Cy5-labelled CALM1, plus calcium (AID 1112); conditions: Cy5-CALM1 binding fluorescence, higher = more signal;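 also: score merges spot fluorescence with signal to noise from triplicate slides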
[16] = small-molecule microarray binders of probe aWnt5a, primary screen, biochemical, biotinylated probe, 635/667 nm fluorescence (AID 1113); conditions: higher = more signal;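 also: score merges 667 nm fluorescence intensity with signal-to-noise per printed feature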
[17] = small-molecule microarray binders of probe aShh, primary screen, biochemical, biotinylated probe, 635/667 nm fluorescence (AID 1114); conditions: higher = more signal;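 also: probe is biotin-labelled aShh protein from a stem cell growth factor screen; measures binding of labelled protein to compounds printed on the slide; score merges feature fluorescence at 667 nm with signal-to-noise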
[18] = small-molecule microarray binders of probe aNog, primary screen, biochemical, biotinylated probe, 635/667 nm fluorescence (AID 1115); conditions: higher = more signal;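 also: probe is biotinylated aNog protein used at 0.15 µg/mL for 1 h at 4 C; z-score combines 667 nm fluorescence of each spot with its signal to noise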
[19] = molecular target: Torsin-1A-interacting protein 1 (Homo sapiens) (UniProt Q5JTV8); assay: LAP1 binders from COS7 cell lysate, primary screen, small-molecule microarray, 635/667 nm fluorescence (AID 1116); conditions: COS7-hLAP1 lysate binding, 635 nm fluorescence, higher = more signal
[20] = molecular target: Alpha-bungarotoxin (Bungarus multicinctus) (UniProt P60615); assay: alpha-bungarotoxin binders on microarray, profiling panel, artefact control for SMM control protein annotation, biochemical, small-molecule microarray, Alexa647 label, 635/667 nm fluorescence (AID 1117); conditions: alpha-BTX-A647 binding fluorescence, higher = more signal
Alpha-bungarotoxin (Bungarus multicinctus), sequence (P60615 whole entry, looked up): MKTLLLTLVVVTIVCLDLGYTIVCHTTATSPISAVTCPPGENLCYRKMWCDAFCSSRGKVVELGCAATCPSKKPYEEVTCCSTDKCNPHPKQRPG

Follistatin-related protein 3 (Homo sapiens), sequence (O95633 whole entry, looked up): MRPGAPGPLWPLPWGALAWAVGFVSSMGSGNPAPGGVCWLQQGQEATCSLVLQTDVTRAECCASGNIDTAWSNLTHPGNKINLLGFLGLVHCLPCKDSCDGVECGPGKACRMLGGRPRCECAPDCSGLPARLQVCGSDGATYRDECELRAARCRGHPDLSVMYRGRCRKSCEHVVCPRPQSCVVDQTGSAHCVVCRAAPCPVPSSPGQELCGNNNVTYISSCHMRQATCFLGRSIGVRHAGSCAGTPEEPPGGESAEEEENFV
Fibroblast growth factor 10 (Homo sapiens), sequence (O15520 whole entry, looked up): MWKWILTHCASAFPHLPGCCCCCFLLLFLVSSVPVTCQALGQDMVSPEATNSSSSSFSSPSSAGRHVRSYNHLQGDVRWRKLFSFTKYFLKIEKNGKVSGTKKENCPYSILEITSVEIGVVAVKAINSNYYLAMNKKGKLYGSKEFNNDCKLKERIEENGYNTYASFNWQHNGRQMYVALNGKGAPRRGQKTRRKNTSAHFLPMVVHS
Dickkopf-related protein 1 (Homo sapiens), sequence (O94907 whole entry, looked up): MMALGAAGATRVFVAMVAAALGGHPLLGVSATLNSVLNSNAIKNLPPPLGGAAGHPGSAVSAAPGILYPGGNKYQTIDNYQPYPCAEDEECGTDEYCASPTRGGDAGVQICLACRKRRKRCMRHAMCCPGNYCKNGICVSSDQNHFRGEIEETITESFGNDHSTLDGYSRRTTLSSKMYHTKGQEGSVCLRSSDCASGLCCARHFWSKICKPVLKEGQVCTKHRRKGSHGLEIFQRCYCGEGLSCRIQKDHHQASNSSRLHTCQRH
Left-right determination factor 2 (Homo sapiens), sequence (O00292 whole entry, looked up): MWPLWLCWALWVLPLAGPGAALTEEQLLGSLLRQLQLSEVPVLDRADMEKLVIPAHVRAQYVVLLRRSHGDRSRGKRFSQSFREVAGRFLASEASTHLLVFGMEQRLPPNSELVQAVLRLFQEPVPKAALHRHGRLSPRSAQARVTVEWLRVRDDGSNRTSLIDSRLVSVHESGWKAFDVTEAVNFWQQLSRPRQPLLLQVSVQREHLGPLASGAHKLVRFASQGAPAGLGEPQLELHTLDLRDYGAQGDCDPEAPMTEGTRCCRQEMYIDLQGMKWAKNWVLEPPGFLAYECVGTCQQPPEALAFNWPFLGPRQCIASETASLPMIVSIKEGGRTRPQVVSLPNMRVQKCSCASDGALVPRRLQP
Epidermal growth factor receptor (Homo sapiens), sequence (P00533 whole entry, looked up): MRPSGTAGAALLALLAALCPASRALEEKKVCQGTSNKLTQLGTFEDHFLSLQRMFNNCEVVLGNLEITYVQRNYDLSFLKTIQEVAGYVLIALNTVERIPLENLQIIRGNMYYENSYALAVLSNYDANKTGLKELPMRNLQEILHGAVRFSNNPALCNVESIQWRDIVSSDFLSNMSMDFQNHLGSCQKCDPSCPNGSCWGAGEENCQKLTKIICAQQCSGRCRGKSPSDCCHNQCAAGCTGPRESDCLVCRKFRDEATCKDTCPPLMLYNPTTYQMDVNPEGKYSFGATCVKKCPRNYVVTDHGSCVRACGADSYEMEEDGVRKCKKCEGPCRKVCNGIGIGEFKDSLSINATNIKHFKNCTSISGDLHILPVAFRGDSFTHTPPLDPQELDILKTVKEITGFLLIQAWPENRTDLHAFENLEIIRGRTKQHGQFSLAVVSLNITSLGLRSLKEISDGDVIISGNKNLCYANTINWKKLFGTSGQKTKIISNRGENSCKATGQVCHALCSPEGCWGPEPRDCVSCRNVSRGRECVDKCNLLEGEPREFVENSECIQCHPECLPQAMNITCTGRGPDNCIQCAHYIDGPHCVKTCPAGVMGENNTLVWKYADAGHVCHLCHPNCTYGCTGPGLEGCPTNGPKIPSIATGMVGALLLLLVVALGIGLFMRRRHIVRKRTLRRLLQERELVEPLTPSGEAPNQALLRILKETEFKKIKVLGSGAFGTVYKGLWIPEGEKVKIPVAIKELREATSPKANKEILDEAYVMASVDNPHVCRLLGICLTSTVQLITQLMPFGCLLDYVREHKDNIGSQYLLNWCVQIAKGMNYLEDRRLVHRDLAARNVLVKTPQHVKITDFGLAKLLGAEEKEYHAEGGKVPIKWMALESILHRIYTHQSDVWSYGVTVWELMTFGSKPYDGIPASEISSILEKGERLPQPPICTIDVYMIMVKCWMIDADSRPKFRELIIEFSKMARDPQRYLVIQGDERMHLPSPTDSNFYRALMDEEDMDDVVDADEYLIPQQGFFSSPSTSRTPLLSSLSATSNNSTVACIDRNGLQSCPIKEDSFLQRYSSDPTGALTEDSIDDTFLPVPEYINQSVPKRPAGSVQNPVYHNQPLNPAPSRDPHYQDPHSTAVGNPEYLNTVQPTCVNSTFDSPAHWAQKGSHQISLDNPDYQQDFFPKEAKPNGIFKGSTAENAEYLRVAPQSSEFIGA
Torsin-1A-interacting protein 1 (Homo sapiens), sequence (Q5JTV8 whole entry, looked up): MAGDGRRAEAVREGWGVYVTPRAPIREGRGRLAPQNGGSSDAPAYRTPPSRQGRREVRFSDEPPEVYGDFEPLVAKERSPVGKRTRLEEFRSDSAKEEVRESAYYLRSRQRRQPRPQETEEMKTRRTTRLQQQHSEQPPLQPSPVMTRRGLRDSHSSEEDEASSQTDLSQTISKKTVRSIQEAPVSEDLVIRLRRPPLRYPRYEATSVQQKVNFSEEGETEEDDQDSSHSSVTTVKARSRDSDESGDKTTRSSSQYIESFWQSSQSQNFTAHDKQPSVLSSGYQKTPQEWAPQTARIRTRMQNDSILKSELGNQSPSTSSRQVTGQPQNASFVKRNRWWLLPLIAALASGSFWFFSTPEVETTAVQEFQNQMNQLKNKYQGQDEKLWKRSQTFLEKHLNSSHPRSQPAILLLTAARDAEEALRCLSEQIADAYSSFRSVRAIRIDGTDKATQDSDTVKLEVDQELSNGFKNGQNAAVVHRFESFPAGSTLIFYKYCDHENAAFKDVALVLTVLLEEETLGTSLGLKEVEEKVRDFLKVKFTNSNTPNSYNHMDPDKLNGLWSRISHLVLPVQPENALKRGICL

SMILES	composite z-score [1]	composite z-score [2]	composite z-score [3]	z-score [4]	composite z-score [5]	composite z-score [6]	composite z-score [7]	composite z-score [8]	composite z-score [9]	composite z-score [10]	composite z-score [11]	z-score [12]	composite z-score [13]	composite z-score [14]	composite z-score [15]	composite z-score [16]	composite z-score [17]	composite z-score [18]	composite z-score [19]	composite z-score [20]
COCC(=C=CC[C@@H](O)c1ccc(CO)o1)CCO	0.772	-0.239	-0.181	-2.32 (inactive)	1.26	0.0348	0.614	0.574	0.618	0.839	-0.494	-0.711	0.744	-0.699	-0.662	-0.124	-0.217	-0.387	2.23	-0.0933
Cc1cc(C)c(C(O)C2C=CC3C(=O)N(C)C(=O)C3N2Nc2ccccc2)c(C)c1 (stereo not given)	1.13	1.84	0.796	0.55 (inactive)	0.636	0.399	0.745	0.38	0.209	1.25	-0.7	0.228	0.627	1.16	-0.0299	0.881	0.365	1.45	1.23	0.821
CCCN1C(=O)[C@]2(COC(c3ccc(OCCCO)cc3)=N2)Cc2ccccc21	1.08	1.09	1.1	0.409 (inactive)	0.736	1	-0.542	0.378	0.0779	0.854	0.147	0.0172	-0.196	1.11	0.599	-0.0462	0.118	0.705	0.39	1.03
CC=CC(O)C1C=CC2C(=O)N(c3ccccc3)C(=O)C2N1Nc1ccc(C(C)C)cc1 (stereo not given)	0.534	0.75	0.973	-0.235 (inactive)	0.878	1.24	0.122	1.3	0.14	0.841	1.42	0.837	0.363	1.42	0.138	0.0194	0.0469	1.65	0.37	1.78
CC(C)=CCCC(C)=CC(O)C1C=CC2C(=O)N(c3ccccc3)C(=O)C2N1Nc1ccccc1 (stereo not given)	1.36	1.21	0.997	1.18 (inactive)	1.05	0.978	0.251	1.38	0.113	1.06	0.704	-0.517	0.12	2.23	1.18	0.139	0.393	1.88	1.03	2.95
O=C1O[C@@H](c2ccccc2)[C@@H](c2ccccc2)N2[C@@H](c3ccc(O)cc3)[C@]3(C(=O)Nc4ccc(C#CC5(O)CCCCCC5)cc43)[C@@H](C(=O)N3CCCCCCC3)[C@H]12	1.99	2.61	1.26	-0.612 (inactive)	1.51	1.38	1.83	1.53	2.49	1.86	1.48	-1.29	1.43	2.6	1.61	1.45	2.73	3.67	4.7	3.03
O=C1OCC=C[C@H]2OC34C=CCN(c5ccc6ccccc6c5)C(=O)[C@H]3N(CCCO)C(=O)[C@@H]4[C@@H]12 (stereo not given in full)	1.17	0.0114	0.899	-1.72 (inactive)	-0.709	-1.34	-1.15	-0.699	-1.06	0.374	-0.522	-0.805	-0.842	-0.0892	0.172	-0.124	-0.15	0.135	0.208	-0.871
O=C(CS)NCCCCCCNC(=O)[C@@H]1C[C@@H]2C(=O)N3CCC[C@H]3C(=O)N2[C@@H]1c1ccc(O)cc1	0.425	-0.207	0.597	0.552 (inactive)	-0.252	0.691	-0.226	-0.32	0.17	-0.41	1.41	-0.695	-0.793	0.347	0.0689	0.0868	-0.0146	-0.264	1.35	0.139
CC(C)NC(=O)[C@@]1(Cc2ccccc2I)c2ccccc2C(=O)N(Cc2ccccc2)[C@H]1c1ccc(CO)cc1	1.45	0.461	0.715	-0.227 (inactive)	0.954	1.28	0.136	1.09	0.0622	0.315	0.997	-1.09	0.337	0.447	-0.726	0.0438	-0.0503	-0.422	0.568	1.4
COCC(=C=CC[C@H](O)c1ccc(OCCO)cc1)C[C@H](O)c1cc(Cl)cc(Cl)c1O	0.654	-0.268	-0.0229	-2.51 (inactive)	1.55	0.26	0.0404	1.11	-0.043	0.598	1.35	-3.96	0.628	-0.281	-0.814	-0.0108	0.678	0.277	0.163	0.155
O=C1OCCC=C[C@H]2OC34C=CCN(Cc5ccccc5)C(=O)[C@H]3N(CCCO)C(=O)[C@@H]4C12 (stereo not given in full)	0.53	-0.33	-0.182	-1.74 (inactive)	-0.745	-1.44	-0.873	-0.512	-0.179	0.399	-0.786	-0.0946	-0.424	-0.438	0.0072	-0.164	-0.206	-0.0602	0.0647	-0.473
